CCHFV vOTU inh: blocks the CCHF virus ovarian tumor domain protease. 370,000 compounds, 0.55% hits. CCHFV vOTU protease, Pep-AMC fluorescence. inhibition, % at 11.5 µM; in the data active means inhibition above about 30%; further: 0% = vehicle wells with enzyme and 100% = no enzyme wells
PrP 5UTR inh: suppresses PrP 5' UTR mRNA reporter expression | cell-based PrP 5' UTR mRNA reporter, plate reader | inhibition, % (no concentration beside the values) | 340,000 compounds, 0.35% hits; in the data active means inhibition above about 52%; further: 0 = median of the neutral control wells
PrPC TRFRET: inhibitors of human cell surface prion protein PrPC | TR-FRET read-out | 370,000 compounds, 0.43% hits | inhibition, % at 13.8 µM; in the data active means inhibition above about 24%; further: 0% = median of the test wells and 100% = reference compound wells
SARS 3CLpro inh-1: SARS-CoV 3CLpro protease inhibition. 290,000 compounds, 0.14% hits. AID 1706. recombinant SARS-CoV 3CLpro, quenched FRET peptide cleavage. inhibition, % at 6 µM. P0C6X7; in the data active means inhibition above about 12%
SARS 3CLpro inh-2: SARS 3CLpro inhibition, confirmation assay; shares compounds with SARS 3CLpro inh-1; QFRET protease activity assay; inhibition, % at 6 µM; 380 compounds, 36% hits; AID 1879; in the data active means inhibition above about 13%
* hit, by the source's call; . = no result given. Most compounds without a hit are left out; they make up all but 1.3% or so of the library.

SMILES	CCHFV vOTU inh	PrP 5UTR inh	PrPC TRFRET	SARS 3CLpro inh-1	SARS 3CLpro inh-2
N#CCCN(C(=O)COC(=O)c1cccc(S(=O)(=O)N2CCCC2)c1)c1ccc(F)cc1	6.1	-10.7	5.8	-1.7	.
COC(=O)Sc1nc(N2CCOCC2)c2c(c1C#N)CC(C)(C)OC2	11.0	-14.2	1.2	2.3	.
COc1ccc(-c2nnc3ccc(SCC(=O)Nc4nccs4)nn23)cc1OC	4.3	-5.1	-6.5	1.8	.
C=CCN1CC[C@]23c4c5ccc(O)c4OC2[C@H](O)CC[C@@]3(O)[C@H]1C5 (stereo partly specified)	1.3	1.1	-7.3	.	.
Nc1nc2n(n1)C(=O)CC(c1ccc(Cl)cc1)N2 (stereo unspecified)	7.5	-13.8	-1.3	-1.0	.
O=C(O)c1ccc2ncsc2c1	-8.5	4.4	5.7	16.5*	37.7*
Cc1ccc(NC(=O)N2CCc3ccccc32)cc1	-10.7	-40.8	7.0	-0.1	.
Oc1ccc(Cl)cc1Cc1cc(Cl)ccc1O	18.4	-3.3	1.4	13.0*	7.2
O=C(Oc1ccc2ccc(=O)oc2c1)c1cccs1	-289.9	5.8	2.7	19.9*	34.8*
COCCn1c(C)cc(C2=NNC(=Nc3ccc(Cl)cc3Cl)SC2)c1C	4.6	-20.1	-2.0	4.7	.
Oc1ccc(Cl)cc1Cc1ccccc1	-0.7	6.0	-1.3	.	.
O=C(Nc1c2c(nn1-c1cccc(Cl)c1)CS(=O)(=O)C2)c1ccc2c(c1)OCO2	-6.4	-4.4	1.6	12.6*	1.3
CCOc1ccc(NC(=O)c2sc(NC(C)=O)c(C(=O)OC)c2C)cc1	-12.2	-11.0	-1.0	-4.1	.
C[C@@H]1C[C@@H]2OC(=O)[C@]3(C)[C@H]2[C@@H](OC3(C)O)[C@]2(C)C(=O)C=C[C@H]12 (stereo partly specified)	28.3	-21.9	0.7	.	.
CC1(C)Cc2c(sc3nc(-c4cc5ccccc5o4)n(N)c(=O)c23)CO1	6.8	-126.2	-2.4	13.3*	-4.8
Clc1ccc(Oc2ccccc2)c2ncccc12	-3.7	-7.1	1.1	-0.2	.
Cc1ccc(NC(=O)CCNS(=O)(=O)c2cc(Br)cnc2N)cc1Cl	7.6	-2.6	0.6	-5.2	.
O=C(/C=C/c1c(F)cccc1Cl)Nc1cccnc1	-13.3	-71.8	-4.6	20.2*	16.0*
CCN(CC)S(=O)(=O)c1ccc(N2CCOCC2)c(NS(=O)(=O)c2ccc(C(C)C)cc2)c1	7.8	-10.8	5.1	-1.9	.
CC(=O)c1cccc(Nc2c3c(nc4ccccc24)CCC3)c1	4.3	37.7	17.8	3.4	.
Cc1sc(NC(=O)CCl)c(C(=O)c2ccccc2)c1C	14.6	-4.9	-2.4	14.5*	35.6*
Cc1ccc(C)c(S(=O)(=O)N2CCN(C(=O)c3ccc(N4CCCC4)c([N+](=O)[O-])c3)CC2)c1	-2.4	-8.4	-2.9	12.8*	4.6
CC(C)c1ccc(S(=O)(=O)Nc2ccc(SC(F)F)cc2)cc1	23.6	-17.4	20.7	12.8*	4.9
CCSc1c(C(=O)NC)ccc2c1C(=O)c1ccccc1C2=O	-7.0	-11.3	-34.4	1.4	.
COc1ccc(-c2cc(N)n(S(=O)(=O)c3c(F)c(F)c(F)c(F)c3F)n2)cc1OC	-7.1	-17.5	-4.9	13.6*	1.7
SMILES	CCHFV vOTU inh	PrP 5UTR inh	PrPC TRFRET	SARS 3CLpro inh-1	SARS 3CLpro inh-2
Cc1cccc(OCC(=O)Nc2cc(NC(=O)COc3cccc(C)c3C)cc(C(=O)O)c2)c1C	11.6	-13.1	7.1	7.6	.
NC(=O)CCn1c(C(=O)c2ccc(Cl)cc2)c2ccccc2[n+]1[O-]	-2.3	-18.1	-12.0	46.5*	47.8*
O=C(/C=C/c1ccc(Cl)c([N+](=O)[O-])c1)NCc1cccnc1	2.3	-10.5	-35.5	17.9*	18.5*
CSc1ncccc1C(=O)NC1CCCCCCC1	-0.1	.	4.5	-2.6	.
CCN(c1ccc(OC)cc1)S(=O)(=O)c1nnc(NC(=O)COc2ccc(C)cc2)s1	.	-5.6	.	12.6*	0.7
CC[C@@]12C(=O)N(c3cccc(F)c3)C(=O)N1[C@H](c1ccc(F)cc1)[C@@H]1C(=O)N(C3CCCCC3)C(=O)[C@@H]12	.	-21.6	.	16.3*	8.1
O=C(NCCc1ccccc1)C(=O)NCC1OCCN1S(=O)(=O)c1ccc2c(c1)OCCO2 (stereo unspecified)	-2.4	-16.0	-2.3	14.8*	-0.4
CCCCCn1c(CN2CCN(Cc3ccccc3)CC2)nc2c1c(=O)[nH]c(=O)n2C	-1.8	4.3	-10.1	12.6*	2.0
CN(C)S(=O)(=O)c1cccc(NC(=S)N/N=C/c2cc(Br)ccc2O)c1	12.6	33.1	-3.7	15.3*	4.6
Clc1cccc(CON/C=N/c2ncnc3sccc23)c1	10.4	-10.3	15.3	5.0	.
Cc1ccc(NC(=O)CNC(=O)C23CC4CC(CC(C4)C2)C3)nc1	13.7	.	8.4	.	.
COc1ccc(N(C(=O)Cn2nnc3ccccc32)C(C(=O)NCc2ccco2)c2ccc(C)o2)cc1 (stereo unspecified)	11.4	-6.0	0.5	21.3*	26.5*
COc1cc(OC)c(OC)cc1/C=C1\Oc2cc(OCC(=O)N3Cc4ccccc4C[C@H]3C(=O)O)ccc2C1=O	.	-13.4	.	12.5*	4.1
CC(C)(C)C1CCc2onc(C(=O)Nc3cccnc3)c2C1 (stereo unspecified)	-6.3	-6.4	0.8	13.6*	7.3
O=C(NN1C(=O)/C(=C/c2ccc(O)cc2)SC1=S)c1ccccc1O	8.0	-5.0	-18.7	13.3*	-2.1
O=C(N/N=C\c1c(O)ccc2ccccc12)c1cncc(Br)c1	-0.8	33.0	-1.0	29.2*	26.3*
Cc1ccc(-n2c(O)c(C=NCCN3CCNCC3)c(=O)[nH]c2=S)cc1	22.3	-8.9	2.0	-3.6	.
COc1ccc(C2=Nn3c(nnc3-c3ccccc3C(F)(F)F)SC2)cc1OC1CCOC1 (stereo unspecified)	-4.2	15.2	5.0	.	.
N#Cc1c(NC(=S)NC(=O)c2ccccc2)sc2c1CCC2	2.3	-32.7	-2.4	21.2*	-2.6
COc1ccc(/C(N)=N/OC(=O)CSc2ccccc2)cc1OC	9.3	-12.5	0.2	12.7*	-1.2
CC(=O)Nc1sc(-c2ccccc2)nc1-c1ccccc1	-3.0	8.2	-0.4	2.0	.
O=S(=O)(c1ccc(F)cc1)N1CCN(S(=O)(=O)c2ccc3c(c2)OCCO3)CC1	2.8	-4.9	-3.6	.	.
Cc1cc(C(C)(C)C)oc1C(=O)Nc1ccc(CC(=O)O)cc1	0.1	-2.8	-2.6	3.1	.
O=C(NCc1ccc(F)cc1)c1cc(-c2ccncc2)nc2ccccc12	-17.6	-11.1	-19.9	2.1	.
O=C(Cn1nnc(-c2ccccc2NC(=O)c2ccccc2F)n1)NCc1ccco1	10.6	-5.9	-9.0	12.4*	0.8
COc1ccc(N(C(=O)Cn2nnc3ccccc32)C2(C(=O)NC3CCCC3)CCCCC2)cc1	13.4	-18.1	1.6	30.2*	42.9*
CS(=O)(=O)N1CCN(C(=O)C(Sc2ccccc2)c2ccccc2)CC1 (stereo unspecified)	-8.3	-6.5	-2.1	4.2	.
COc1ccc(-c2nc(CS(=O)(=O)CC(=O)NCCCc3ccccc3)c(C)o2)cc1	3.2	-16.7	-0.8	-0.9	.
CC(C)c1ccc(OC[C@@H](O)CN2CCC(C(O)(c3ccccc3)c3ccccc3)CC2)cc1	19.9	.	-18.1	.	.

Screening results: PubChem BioAssay, several laboratories
